Records with an inconclusive call do not appear. Unmarked numbers belong to inactive results. Calls of active or inactive are those of the source. The call rests on the fitted dose curve; in most records, active means well fitted activation curve with a large enough effect in the repeat runs; inconclusive means weak or mixed curves; inactive means flat fitted curve, though single readings scatter.
Experiment: A CellTox Green Cytotoxicity Assay to monitor cytotoxicity in HEK293 cells - 8 hour (AID 1224884); further: nearly all actives have a fitted effect of over 35% in size
Settings: CellTox Green fluorescence; series mostly up to 76.8 µM; cytotoxicity increase: at the top concentration
Procedure, shortened: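 Fluorescence from a DNA-binding dye excluded by viable cells was measured repeatedly in the same HEK293 wells (600 cells/well) during continuous compound exposure at 37 C. Each assay gives one read point: 0, 8, 16, 24, 32 or 40 h.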
On the % scale 0 is the no-effect control and ±100 the full control effect; potency means the concentration at half of the fitted maximal effect.

| SMILES | cytotoxicity increase | Potency |
| --- | --- | --- |
| CC(=O)Nc1ccc(OCCOCCOc2ccc(NC(C)=O)cc2)cc1 | -0.615% [at 35.3 µM] |  |
| CC(C)OC(=O)C(C(=O)OC(C)C)=C1SC=CS1 | 0.122% [at 35.3 µM] |  |
| COC(=O)N/N=C/c1c[n+]([O-])c2ccccc2[n+]1[O-] |  | 23.9 µM (active) |
| CC(=O)c1ccc2ccc3ccccc3c2c1 | -0.322% |  |
| CN(C)CCCN(C)C | -3.24% [at 6.97 µM] |  |
| CCCCCCCC(=O)N(C)C | 1.98% |  |
| CC(=O)c1c(C)cc(C(C)(C)C)cc1C | 19.1% |  |
| C=CC(C)(CCC=C(C)C)OC(=O)C(C)C (stereo unspecified) | -5.45% |  |
| CCOC(=O)COc1ccc2c(C)c(CCN(CC)CC)c(=O)oc2c1Cl | -1.49% [at 35.3 µM] |  |
| O=C(OOC(=O)c1ccccc1)c1ccccc1 | -2.54% [at 35.3 µM] |  |
| COc1ccc(Cl)cc1C | -7.74% |  |
| CCN(CC)CC(=O)Oc1ccc(NC(C)=O)cc1 | -3.77% [at 35.3 µM] |  |
| N[C@H]1C(O)O[C@H](CO)[C@@H](O)[C@@H]1O (stereo partly specified) | 0.0561% [at 35.3 µM] |  |
| O=C1Nc2ccccc2C1=O | 15.8% |  |
| CN(C)c1ccncc1 | -10.6% |  |
| Cc1nnc(C(=O)NC(C)(C)c2nc(C(=O)NCc3ccc(F)cc3)c(O)c(=O)n2C)o1 | 16.9% [at 35.3 µM] |  |
| COC(=O)c1c(C)cc(O)c(C)c1O | -5.76% |  |
| CCCCS | 17.4% |  |
| CCOC(=O)[C@H](CCc1ccccc1)N[C@H]1CS[C@H](c2cccs2)CN(CC(=O)O)C1=O | 5.81% [at 35.3 µM] |  |
| CCCC(=O)C(CC)Sc1ccoc1C (stereo unspecified) | 1.6% |  |
| C=CCON/C(CCC)=C1\C(=O)CC(C)(C)C(C(=O)OC)=C1O | 20.6% |  |
| CC/C=C\CCCCCCCCCCOC(C)=O | 2.46% |  |
| Cc1ccc(OC(=O)CC(C)C)cc1 | 2.12% |  |
| CCN1CCN(C(=O)N[C@@H](C(=O)N[C@@H]2C(=O)N3[C@@H]2SC(C)(C)[C@H]3C(=O)O)c2ccccc2)C(=O)C1=O | -3.72% [at 35.3 µM] |  |
| COc1cc(C(=O)NC2CCCNC2)cc(OC)c1OC (stereo unspecified) | -0.0869% [at 35.3 µM] |  |
| COc1cc2nc(N3CCN(C(=O)C4CCCO4)CC3)nc(N)c2cc1OC (stereo unspecified) | -2.9% [at 35.3 µM] |  |

Source: PubChem BioAssay (Tox21)
